Sampled rows, rich in hits. Any-hit rate of the full collection: about 10%.
GPT2 inh – blocks human glutamate pyruvate transaminase 2. Q8TD30. Recombinant GPT2, coupled pyruvate oxidase/HRP Amplex Red fluorescence. Potency, µM (series often up to 57.7 µM), without a hit: at the top dose activity change, negative = inhibition, most hits filed as inhibitors. 100,000 compounds, 0.25% hits. AID 1671188; also: nearly all actives have a fitted effect of over 60% in size
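Fluorescence of coupled pyruvate oxidase/HRP/Amplex Red system (50uM Amplex, 30 min, dark) reports pyruvate formed by GPT2. Enzyme reaction: 10ng/uL GPT2, 2mM L-alanine, 250uM a-KG, 30 min room temperature, pH 7.5; 50uM AOA control.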
HEK293 tox – kills HEK 293 cells; HEK 293 viability, ATP luminescence (CellTiter-Glo), 48-72 h; Potency, µM (titrated, usually from 115 µM), for inactives: top-dose activity change, negative = cytotoxicity, usual class: inhibitors; 94,000 compounds, 6.6% hits; also: nearly all actives have a fitted effect of over 60% in size
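ATP-coupled CellTiter-Glo luminescence served as viability read-out, recorded 10 min after reagent addition at room temperature. HEK 293 cells, 250 cells/well, had been incubated with pintool-transferred compound for 48 or 72 hr at 37 degree Celsius.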
hNpr1 antagonist – blocks ANP-stimulated signaling of human Npr1 receptor. HEK293 hNpr1 GloSensor cGMP, ANP-stimulated luminescence. 76,000 compounds, 1.6% hits. Potency, µM (top dose mostly 46.3 µM), for inactives: at the highest dose activity change, negative = inhibition, usual class: inhibitors. P16066. AID 1347048; calls by dose curve; also: nearly all actives have a fitted effect of over 60% in size
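HEK293 cells stably expressing human Npr1 and cGMP GloSensor pGS-40F, loaded 2 h with 2% GloSensor reagent, given compound 30 min at room temperature. Luminescence read before and 20 min after 0.1 nM hNppA.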
NIH3T3 tox – kills NIH 3T3 cells; NIH 3T3 viability, CellTiter-Glo ATP luminescence, 48-72 h; Potency, µM (series often up to 96.7 µM), for the others: at the top dose activity change, negative = cytotoxicity, actives largely listed as inhibitors; 94,000 compounds, 4.3% hits; AID 1345082; also: nearly all actives have a fitted effect of over 55% in size
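First NIH 3T3 cells are plated at 400 cells/well; next compound is pinned in; then plates incubate 48 or 72 hr at 37 °C; finally CellTiter-Glo is added and luminescence read after 10 min.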
Luciferase inh – inhibitors of firefly (Photinus pyralis) luciferase; P08659; purified P. pyralis luciferase, luminescence, biochemical; Potency, µM (doses to about 115 µM), hits mostly inhibitors; 76,000 compounds, 2.5% hits; also: nearly all actives have a fitted effect of over 65% in size
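Luminescence read by CCD imager after adding enzyme (10nM final) to wells holding compound, titrated in qHTS. Substrates 10uM each D-luciferin and ATP; buffer 50mM Tris acetate pH 7.5, 10mM Mg acetate, Tween-20, BSA.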
* marks the source's active call; other numbers are inactive results; i = inactive; ? = inconclusive; . = not tested or not shown; [ ] = dose if it differs, or a comment. Unless noted, calls follow the shape of the dose curve; as a rule, active = well fitted curve in the direction sought with a large enough effect; inconclusive = small, poorly fitted or top-dose-only effect, or another doubt; inactive = no such curve, though single readings can be large; an effect the other way counts as inactive or inconclusive. % is scaled to controls: 0 for no effect and ±100 for the full control effect; potency is read from the fitted curve at half-maximal effect.

SMILES	GPT2 inh	HEK293 tox	hNpr1 antagonist	NIH3T3 tox	Luciferase inh
O=C(O)c1ccc(CN2Cc3[nH]cnc3C[C@H]2c2nc(-c3ccc(F)cc3)no2)cc1	2.3%[88.5 µM]	-21.8%[172 µM]	-0.8%[70.6 µM]	-20.5%[138 µM]	i
COCCCNC(=O)c1cnc2c(c1)N(C(=O)Cc1ccc(C(C)C)cc1)CCC2	-14.0%[88.5 µM]	70.8µM*	-1.8%[70.6 µM]	-23.5%[138 µM]	i
O=C(Nc1cccc(-c2ccc(N3CCOCC3)nn2)c1)Nc1cc(Cl)ccc1Cl	i	-14.6%	-18.7%	-16.9%	1µM*
Cn1ncc2c(C(=O)N3CCN(Cc4ccccc4)CC3)cc(-c3ccc(Cl)cc3Cl)nc21	i	39.8µM*	.	?	.
CCOc1ccccc1C(=O)N1CCC[C@H]1c1nc(-c2ccc(F)cc2)no1	i	35.5µM*	-1.1%	?	i
CN(C)C(=O)C1CCc2nnc(CNC(=O)c3ccc(Cl)cc3Cl)n21 (stereo unspecified)	i	i	.	i	.
Cc1ccncc1C(=O)N1CC(N(C)Cc2cccnc2)C1	i	1.5%	-2.2%	4.5%	35.5µM*
Cn1c(C(=O)NCCc2ccccn2)nc2nc(-c3ccccc3)c(Cl)cc21	i	?	-22.5%[70.6 µM]	?	44.7µM*
Cc1cn2nc(C(=O)N3CCCC3)cc2c(=O)[nH]1	1.0%	1.7%	9.9%	i	i
COc1ccc(CN2CCC3(C2)C(=NC2CCCCC2)NC(=O)N3c2cccnc2)cc1 (stereo unspecified)	i	i	.	31.6µM*	.
Cc1ccc(CNC(=O)c2ccc3c(c2)CN(Cc2cccc(F)c2)CCO3)cc1	i	?	-8.6%	?	i
O=c1c2nc(-c3ccc(O)c(F)c3)ccc2ncn1Cc1ccccn1	-9.8%[88.5 µM]	-7.1%[172 µM]	2.0%[70.6 µM]	79.4µM*	i
CC(=O)NCCCC(=O)N1CNC(=O)C12CCN(C(=O)c1ccccc1)CC2	i	2.4%	.	-3.9%	.
O=C(CNC(=O)c1cccc(-c2ccc(C(F)(F)F)cc2)c1)NCc1ccc(F)cc1	i	?	.	?	.
O=C1Cc2c(-c3ccccc3)n[nH]c2CN1CC1CCOCC1	2.7%[88.5 µM]	1.5%[172 µM]	-9.3%[70.6 µM]	50.1µM*	i
Cc1ccc(C(=O)N[C@H]2CO[C@H]3[C@@H]2OC[C@@H]3n2cc(CC3CCCCC3)nn2)cc1	0.8%[88.5 µM]	?	-4.1%[70.6 µM]	35.5µM*	i
CN(C)c1ccc(CN2C[C@H](O)C[C@H]2c2nc(-c3ccncc3)no2)cc1	i	-11.8%[172 µM]	1.9%[70.6 µM]	-12.4%[138 µM]	i
COc1cc(C)c2c(c1C)C[C@H](C(C)C(=O)NCc1ccco1)CC2 (stereo partly specified)	i	?	-2.9%[70.6 µM]	?	i
COc1ccc(C(=O)NC2CCN(c3nccc(Nc4ccc(C)cc4)n3)CC2)cc1	-5.4%	35.5µM*	.	?	.
Cn1cc(CN2CCN(C(=O)c3ccoc3)CC2)ccc1=O	i	3.9%	-2.9%	i	i
COc1ccc(NC(=O)c2cc(-c3ccc[nH]3)n[nH]2)cc1OC	i	-20.3%	-10.2%	-10.3%	?
COc1cccc(Nc2cnc3ccc(-c4ccccc4OC)nn23)c1	?	79.4µM*	-2.6%[70.6 µM]	?	i
CC(=O)N1CCN(Cc2nc3c(n2Cc2ccccc2)C(=O)N(Cc2cccc(Cl)c2)CCN3)CC1	i	?	-8.5%	-31.1%	i
C[C@H]1[C@@H]2[C@@H](O)C([C@H](C)C(=O)NCc3cc(F)cc(F)c3)CC[C@@]2(C)CC[C@@H]1NC(=O)c1cncnc1 (stereo partly specified)	i	?	-14.9%	?	i
O=C(NCc1ccccn1)c1cccc2c1CCN2C(=O)C1CC1	-6.5%	3.0%	-2.0%	?	i
SMILES	GPT2 inh	HEK293 tox	hNpr1 antagonist	NIH3T3 tox	Luciferase inh
Cc1ccc(Cn2c(C3CCN(C(=O)c4ccc(C(C)(C)C)cc4)CC3)n[nH]c2=O)cc1	-9.3%	25.1µM*	?	28.2µM*	i
Cc1nc(CN2C[C@H](C(=O)Nc3ccc(F)cc3)C[C@@H]2c2ccc(F)cc2)cs1	-5.5%[88.5 µM]	100µM*	-0.6%[70.6 µM]	100µM*	i
COc1ccc(-c2nnc([C@H]3CCN(S(=O)(=O)Cc4ccccc4)C3)o2)cc1	-7.9%[88.5 µM]	?	-2.7%[70.6 µM]	?	50.1µM*
CC(=O)N1CCN(C(=O)c2ccc3nnc(-c4cc(C(F)(F)F)cc(C(F)(F)F)c4)n3c2)CC1	i	1.7%	.	-3.3%	.
Cc1ccc(C(=O)NCCn2cccc2-c2nc(-c3ccccc3)no2)cc1F	i	-6.9%	1.0%	-4.3%	i
COc1ccc(OCC(O)CN2CCC(=O)N(Cc3ccccc3)Cc3cc4c(cc32)OCO4)cc1 (stereo unspecified)	.	44.7µM*	.	?	.
Cc1ccc(CN2CCOC[C@H](Oc3ccc(C(F)(F)F)cc3)C2)cc1	-12.4%[88.5 µM]	100µM*	-17.2%[70.6 µM]	79.4µM*	i
Fc1cccc(Nc2cnc3ccc(-c4ccccc4)nn23)c1	?	?	-20.7%[70.6 µM]	?	?
COc1ccc(CN2C(=O)COC[C@@H]2[C@H](O)c2ccc(NC(=O)Cc3ccccc3)cc2)cc1	-5.8%	?	1.6%	?	i
Cc1ccccc1C(=O)N(C)Cc1ccc(-c2ccccc2)cc1	-2.7%[88.5 µM]	?	?	50.1µM*	i
COC(=O)NC1CCCN(Cc2ccc(-c3cccc(OC)c3)cc2)C1 (stereo unspecified)	i	44.7µM*	.	?	.
CC(C)Cc1cn(C2CCN(Cc3cc4c(cc3Cl)OCO4)CC2)nn1	-5.5%	?	-13.0%	?	i
COC1CN(c2cccc(F)c2)C12CCN(C(=O)NCCc1ccccc1)CC2 (stereo unspecified)	3.7%	50.1µM*	2.6%	?	i
COc1ccc(Cc2nc3nccc(-c4ccc5c(c4)OCCCO5)n3n2)cc1	2.1%	?	-0.3%	?	i
Cc1ccccc1-c1cc(O)c2c(c1)CNCCO2	i	-29.2%	-0.5%	-24.3%	i
COc1ccc(OCC2CC3(CCCCC3)CN2S(=O)(=O)c2c(C)noc2C)cc1 (stereo unspecified)	-9.3%	28.2µM*	.	-28.5%	.
CC(C)(CC(=O)O)CC(=O)N1CCN2C(=O)N(CCc3cccs3)C(=O)[C@H]2C1	3.5%[88.5 µM]	-30.5%[172 µM]	-0.2%[70.6 µM]	-24.0%[138 µM]	i

Screens deposited in PubChem by National Center for Advancing Translational Sciences (NCATS).
